Data as given in PubChem BioAssay (NCI).
Compounds without any hit were thinned out: in the full panel of roughly 83,000, 20% have a hit.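 How to read the values: 0–100, growth inhibition (40 = 60% inhibited); 0, no net growth; -100 to 0, cell death (-40 = 40% of starting cells died; -100 = all dead).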 Unmarked numbers belong to inactive results. Active and inactive are the calls of the source. The calls were made as follows: active = growth percent below 10; inactive = the rest.

Assays:
Experiment in all cases: NCI-60 one-dose screen, 48 h (100 = growth as untreated, 0 = no growth, -100 = all killed)
Conditions in all cases: 10 µM unless noted
SK-MEL-2 melanoma = system: SK-MEL-2 melanoma
EKVX NSCLC = system: EKVX NSCLC
SN12C renal = system: SN12C renal
UO-31 renal = system: UO-31 renal
TK-10 renal = system: TK-10 renal
ACHN renal = system: ACHN renal
CAKI-1 renal = system: CAKI-1 renal
A498 renal = system: A498 renal
MOLT-4 leukemia = system: MOLT-4 leukemia
CCRF-CEM leukemia = system: CCRF-CEM leukemia

Structure (SMILES) | growth (SK-MEL-2 melanoma) | growth (EKVX NSCLC) | growth (SN12C renal) | growth (UO-31 renal) | growth (TK-10 renal) | growth (ACHN renal) | growth (CAKI-1 renal) | growth (A498 renal) | growth (MOLT-4 leukemia) | growth (CCRF-CEM leukemia) [%]
CCN1C(=O)N(CC)C2C1NN=c1s/c(=C3\C(=O)Nc4ccccc43)c(=O)n12 (configuration not stated) | 37.6% | 65.3% | 34% | 42.9% | 60.5% | 43% | 35.5% | -26.6% (active) | 46.1% | –
Fc1ccc(C2CC(c3cccc(Nc4ccncc4)c3)=NN2c2ccc(Cl)cc2)cc1 (configuration not stated) | 101% | 84.7% | 68.5% | 52.9% | 84.6% | 75.6% | 43.6% | 78% | 24% | 42.6
Cc1ccc2[nH]c(=O)cc(-n3nncc3COc3ccc(C=O)cc3)c2c1 | 101% | 103% | 106% | 62.9% | 109% | 98.9% | 87.8% | 117% | 108% | 97.9
COc1ccc(-c2nc(N/N=C/c3c[nH]c4ccccc34)nc(N3CCOCC3)c2C#N)cc1 | 97.8% | 99.8% | 92.2% | 63.7% | 104% | 76.1% | 98% | 51.2% | 55.6% | 56.9
CCOC(=O)c1c(O)cc(-c2ccccc2)cc1-c1sc(N(C)Cc2ccccc2)nc1Cl | 101% | 101% | 97.3% | 96.8% | 108% | 97.2% | 87.9% | 108% | 94.4% | 96.3
COc1nc(N)nc(-n2c(-c3ccc(C)cc3)nc3ccccc32)c1NCc1ccc(C)cc1 | 99.9% | 94.9% | 90% | 59.9% | 98.4% | 93.7% | 40.7% | 80.7% | 83.3% | 94.5
COc1ccc(C(O)c2cc3c(N)c(C(=O)Nc4cccc(Br)c4C)sc3nc2C)cc1 (configuration not stated) | 9.35% (active) | 37.7% | 17.9% | 33.5% | 27% | 29.1% | 41.1% | -16.1% (active) | 23.1% | 16.4
Clc1nc(Cl)c2ncn(CC3(Cn4cnc5c(Cl)nc(Cl)nc54)COC3)c2n1 | -76% (active) | -71.6% (active) | -86.6% (active) | -97.7% (active) | -93.2% (active) | -98.7% (active) | -87.8% (active) | -88.6% (active) | -66.8% (active) | –
COc1ccccc1/C=N/NC1=NC2C(N1)N(C)C(=O)N2C (configuration not stated) | 104% | 99.8% | 100% | 86.2% | 125% | 102% | 91.7% | 97.4% | 102% | –
COc1ccc(C(=O)/C=C/c2cn(Cc3ccc(Cl)cc3)c3ccccc23)cc1 | 74.6% | 89% | 69.4% | 53.7% | 27.4% | 62.1% | 2.08% (active) | -6.05% (active) | 39.8% | –
CCNNC(=O)[C@@H]1[C@H](c2cc(OC)c(OC)c(OC)c2)c2cc3c(cc2[C@H](O)[C@H]1CO)OCO3 | 21.6% | 44.8% | 24% | 42% | 41.6% | 28.6% | 29.3% | – | 12.8% | 14.6
COc1cc2c(cc1[N+](=O)[O-])-c1ccc([N+](=O)[O-])cc1/C2=N/NC(N)=S | 87.8% | 68.5% | 67.1% | 29.6% | 77.4% | 37.4% | 64.1% | – | 60.1% | 56.6
CS(=O)(=O)Nc1cc(-c2ccc3ncnc(Nc4ccc5[nH]ncc5c4)c3c2)cnc1Cl | 63.1% | 62.3% | 67.8% | 64.1% | 65.6% | 83.8% | 51.9% | 24.5% | 75.3% | –
O=S(=O)(c1ccc(N/N=C\c2ccccc2)cc1)c1ccc(N/N=C/c2ccccc2)cc1 | 76.5% | 73.7% | 64.9% | 88.3% | 59.4% | 57.4% | 67.7% | – | 82.4% | 88.7
